The source of these data is PubChem BioAssay (EPA / NIEHS).

Active and inactive are the calls of the source. How the source made its calls: active means hit-call score of the fitted dose curve at least 0.9, where 1 is the maximum; inactive means score below 0.9.

In general, AC50 refers to the concentration at which the activity in the assay is half-maximal.

Read-out in the test: Cyclin D1 (CCND1), CCND1 (gene 595)
In words: LTEA_HepaRG_CCND1: Life Technologies and Expression Analysis (LTEA) Assay for Cyclin D1 (CCND1) using HepaRG (AID 2283451).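 On AC50: TaqMan qRT-PCR transcript level normalised to ACTB GAPDH and POLR2A housekeeping genes.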 The conditions noted are these: mRNA level, 48 h; actives raise or lower the signal. How it is done: LTEA_HepaRG is a cell based, multiplexed-readout assay that uses HepaRG, a human liver cell line, with measurements taken at 48 hours after chemical dosing on a 96-well plate.LTEA_HepaRG_CCND1 is one of 102 assay component(s) measured in the LTEA HepaRG cell culture assay. It is a marker of Cell proliferation, survival, death.Data from the assay component LTEA_HepaRG_CCND1 was analyzed into 1 endpoint. This assay endpoint, LTEA_HepaRG_CCND1, was analyzed with bidirectional fitting relative to DMSO as the negative control and baseline of activity. Using a type of inducible reporter, measures of mRNA induction for gain or loss-of-signal activity can be used to understand regulation of transcription factor activity. To generalize the intended target to other relatable targets, this assay endpoint is annotated to the cell cycle intended target family, where the subfamily is Cell proliferation, survival, death.
A total of 1060 chemcials from the ToxCast library were tested in eight-point concentration-response experiments. Cell culture and cytotoxicity assays were conducted at Thermo Fisher Scientific's Custom Services facility (Madison, WI). A single lot of human HepaRG cells (Thermo Fisher Scientific, Frederick, MD) was used for the cell culture experiments. 96-well format collagen type I coated plates of human HepaRG cells were prepared using established methods. Briefly, cryopreserved HepaRG cells were thawed, plated at a density of approximately 100,000 cells/well in HepaRG Thaw, Plate, and General Purpose media (HPRG770, Thermo Fisher Scientific), and incubated for 48 hours. 0.5% DMSO was selected as vehicle control to balance the requisite need of DMSO in HepaRG cultures to maintain differentiation (for example, baseline metabolism, proportions of hepatocytes vs. cholangiocytes), while enabling further hepatic receptor pathway activation (for example, PXR and CAR) in response to chemical exposure. 48 hours after plating, the culture medium was replaced with HepaRG Serum-Free Incudtion Media. Cells were exposed to each test chemical in duplicate and maintained in CO2 incubators for another 48 hours. Chemical plates were thawed to room temperature and 200x concentrations of treatment groups were prepared. 8-point conentration-reponse curves were made with the highest exposure at 100 uM, followed by half-log dilutions, all in 0.5% DMSO. Each test plate contained variouse controls, induction positive controls (1mM phenobarbital), cytotoxicity positive controls ([…] aflatoxin B1), vehicle controls (0.5% DMSO), and total lysis controls (0.5% DMSO). Cell morphology images were taken using an Essen IncuCyte FLR automated microscope, with six 96-well plates imaged in about 24 minutes. Images were captured and exported and JPEG files. Spent culture media was transfered to black-well plates for the LDH assay, and remaining media was sorted at -80 C for later use. Cells were treated with RLT buffer and frozen until shipped for gene expression analysis. Total RNA was isolated from the cell suspension in 75 uL of Buffer RLT (Qiagen, Germantown, MD 20874) by Quintiles/Expression Analysis (Durham, NC) using a custom isolation procedure. Total RNA from each plate well was transferred to a preamplification plate. Fluidigm's 96.96 Dynamic ArrayTM (Fluidigm, Amsterdam, the Netherlands) technology was used for gene expression analyses by quantitative reverse transcription polymerase chain reaction (qRT-PCR, performed by Quintiles/Expression Analysis, Durham, NC)89. Standard TaqManTM Assays (Applied Biosystems/ThermoFisher Scientific, Foster City, CA) were used to assess the expression of 93 genes selected based on their selectivity and sensitivity to important hepatic receptors known to be modulated by environmental chemicals; importance in human hepatocyte functionality; and hepatotoxicity. […]
Regarding `CC(C)(C)c1cc(C(C)(C)C)c(O)c(C(C)(C)C)c1`, the compound was called inactive.

Turning to `CC(=O)CC(C)(C)O`, the call was inactive.

Turning to `CCCCC(CC)COC(=O)CCCCC(=O)OCc1ccccc1` (stereo not given), the compound was called inactive.

Take `O=C(O)Cc1cc(I)c(Oc2cc(I)c(O)c(I)c2)c(I)c1`: the concentration at half-maximal activity (AC50) was 33.5 µM (active).

Regarding `CCCCCCCCCCCCc1ccccc1S(=O)(=O)O`, the result was inactive.

With `CCCCCCC(=O)O`, the outcome was inactive.

On to `CCCCCCCCCCCCCCCS(=O)(=O)Oc1ccccc1`, for which the result was inactive.

For the compound `O=[N+]([O-])c1ccc(O)cc1`, the compound was called inactive.

Take `CC(C)(C)CC(C)(C)c1ccc(O)c(-n2nc3ccccc3n2)c1`: the compound was called inactive.

Turning to `CCN(CC)CCNc1ccc(CNC=O)c2sc3ccc(OC)cc3c(=O)c12`, the result was inactive.

On to `Nc1cccc2c(N)cccc12`, for which the compound was called inactive.

Turning to `OC1CCC(C2CCCCC2)CC1` (stereo not given), the result was inactive.

As to `CN1CCN(c2ccccc2/C=C2\SCCN(c3ccc(Cl)c(Cl)c3)C2=O)CC1`, the compound was classed as inactive.

For the compound `c1ccc2c(c1)Cc1ccccc1-2`, the compound was called inactive.

Regarding `CC#C[C@]1(O)CC[C@H]2[C@@H]3CCC4=CC(=O)CCC4=C3[C@@H](c3ccc(N(C)C)cc3)C[C@@]21C`, the AC50 is 86.2 µM (active).

On to `O=c1c(-c2ccc(O)cc2)coc2cc(O)ccc12`, for which the call was inactive.

Take `OCCC(F)(F)C(F)(F)C(F)(F)C(F)(F)C(F)(F)C(F)(F)F`: the compound was called inactive.

Regarding `CN(C)C=O`, the outcome was inactive.

Turning to `COCC(C)O` (stereo not given), the compound was called inactive.

Regarding `COC(=O)CCCCC(=O)OC`, the compound was classed as inactive.

For `CCc1ccc(CCOc2ccc(CC3SC(=O)NC3=O)cc2)nc1` (stereo not given), the half-maximal activity concentration (AC50) was 50 µM (active).

For the compound `CC(C)CCCCCCOC(=O)CCCCC(=O)OCCCCCCC(C)C`, the outcome was inactive.

As to `CCCCOCCO`, the outcome was inactive.

Turning to `CN1CCC[C@H]1c1cccnc1`, the result was inactive.

On to `CCCCCCCCOC(=O)CCCCCCCCC(=O)OCCCCCCCC`, for which the result was inactive.

On to `Oc1cc2ccccc2c2ccccc12`, for which the call was inactive.

`CCCOc1sc(C(=O)N2CCC(c3cc(CN)ccc3F)CC2)c(C)c1Br`: the compound was called inactive.

Consider `O=C(O)c1ccccc1C(c1ccc(O)cc1)c1ccc(O)cc1`, for which the compound was classed as inactive.

As to `Oc1cccc(O)c1`, the compound was called inactive.

With `C#C[C@]1(O)CC[C@H]2[C@@H]3CCC4=CC(=O)CC[C@@H]4[C@H]3CC[C@@]21C`, the compound was classed as inactive.

With `CCCOC(=O)c1ccc(O)cc1`, the call was inactive.

Take `Cc1cc(C)c(O)c(C)c1`: the call was inactive.

Consider `CCc1nn(C2CCCCC2)c2cc(C3(C#N)CCC(C(=O)O)CC3)ccc12` (stereo not given), for which the half-maximal activity concentration (AC50) was 19.5 µM (active).

Regarding `O=C(OCCOCCOC(=O)c1ccccc1)c1ccccc1`, the compound was classed as inactive.

On to `Cc1oc(-c2ccccc2)nc1CCOc1ccc(C[C@H](Nc2ccccc2C(=O)c2ccccc2)C(=O)O)cc1`, for which the half-maximal activity concentration (AC50) is 23.6 µM (active).

Turning to `CCOC(=O)CC(O)(CC(=O)OCC)C(=O)OCC`, the compound was called inactive.

Regarding `c1ccc2c(c1)ccc1ccccc12`, the result was inactive.

In the case of `COc1ccc([N+](=O)[O-])cc1N`, the compound was called inactive.

With `CC(C)(C)c1ccc(O)c(C(C)(C)C)c1`, the result was inactive.

For `CC1=C(/C=C/C(C)=C/C=C/C(C)=C/C(=O)O)C(C)(C)CCC1`, the compound was classed as inactive.
